Values without a mark were called inactive. Inconclusive results are not listed. Where a call stands in place of a potency, no number is given. Active and inactive are the calls of the source. Unless noted, the call rests on the fitted dose curve; in most records, active means well fitted curve in the direction sought with a large enough effect in the repeat runs; inconclusive means weak or mixed curves; inactive means no such curve, though single readings can be large; an effect the other way counts as inactive or inconclusive.
What was measured:
[1] = qHTS assay to identify small molecule antagonists of the sonic hedgehog signaling (Shh) pathway (AID 1259369; calls by dose curve; further: nearly all actives have a fitted effect of over 45% in size)
How it was run: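 Read-out is luminescence from a firefly luciferase gene controlled by the Gli1 response element, in 3T3Gli1-Luc cells pre-incubated 4hr then exposed to compounds and conditioned medium for 24hr.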

[2] = molecular target: Estrogen receptor beta (Homo sapiens) (UniProt Q92731); assay: qHTS assay to identify small molecule agonists of the estrogen receptor beta (ER-beta) signaling pathway (AID 1259377; active means well fitted activation curve with a large enough effect in the signal ratio in the repeat runs, not every such curve was filed as active; the % refers to the signal ratio)
How it was run: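 Ratiometric beta-lactamase FRET read-out came after 2 h substrate loading at room temperature. It followed 16 h compound treatment at 37C of GripTite HEK293T cells carrying a UAS-bla reporter, plated in 2% charcoal-stripped FBS medium.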

[3] = molecular target: Estrogen receptor beta (Homo sapiens) (UniProt Q92731); assay: qHTS assay to identify small molecule antagonists of the estrogen receptor beta (ER-beta) signaling pathway (AID 1259378; active means well fitted inhibition curve with a large enough effect in the signal ratio in the repeat runs, not every such curve was filed as active; the % refers to the signal ratio; further: potency means the concentration at half of the fitted maximal effect)
How it was run: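 ER-beta-UAS-bla HEK293T (GripTite) cells in 2% charcoal-stripped FBS medium were preincubated 6 hr at 37C, dosed with compound, then stimulated with 1 nM E2 (final) for 16 hr; beta-lactamase reporter read by B/G FRET fluorescence after 2 hr substrate loading.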

[4] = qHTS assay to identify small molecule agonists of the androgen receptor (AR) signaling pathway in the presence of an antagonist - cell viability counter screen (AID 1259379); further: nearly all actives have a fitted effect of over 25% in size; further: potency means the concentration at half of the fitted maximal effect
How it was run: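 Each compound was tested at 15 concentrations on MDA-kb2 cells in the presence of 3.0uM nilutamide. Viability was measured by CellTiter-Fluor fluorescence after a 16 hr incubation at 37C in a CO2-free atmosphere.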

[5] = qHTS assay to identify small molecule agonists of the estrogen receptor beta (ER-beta) signaling pathway - cell viability counter screen (AID 1259380); further: nearly all actives have a fitted effect of over 30% in size
How it was run: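 Compounds dissolved in DMSO were pin-transferred onto ER-beta-UAS-bla HEK293T cells that had settled 6 hr, and exposure ran 16 hr at 37C. Following the reporter read, CellTiter-Glo luminescence after 30 min at room temperature indicated cytotoxicity.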

[6] = qHTS assay to identify small molecule antagonists of the estrogen receptor beta (ER-beta) signaling pathway - cell viability counter screen (AID 1259382); further: series mostly up to about 92 µM; nearly all actives have a fitted effect of over 55% in size
How it was run: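 CellTiter-Glo ATP luminescence measured after the LiveBLAzer read in the same wells; ER-beta-UAS-bla HEK293T cells, 16 hr compound treatment with 1nM 17-beta-estradiol agonist at 37C, 5% CO2.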

[7] = molecular target: Estrogen receptor (Homo sapiens) (UniProt P03372); assay: qHTS assay to identify small molecule agonists of the estrogen receptor alpha (ER-alpha) signaling pathway in the presence of an antagonist (AID 1259383; calls by dose curve; further: top concentration of the series differs between compounds; nearly all actives have a fitted effect of over 15% in size)
How it was run: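 Luminescent ERE-luciferase reporter, VM7Luc4E2 cells (endogenous ER-alpha); 10.0nM ICI-182,780 final; 15-point compound titration; 22hr at 37C; ONE-Glo, 30min RT.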

[8] = qHTS assay to identify small molecule agonists or antagonists of the thyroid stimulating hormone receptor (TSHR) signaling pathway - wild type cell line counter screen (AID 1259384; calls by dose curve)
How it was run: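 Wild-type HEK293 cells were plated 18 h at 37 C/5% CO2, pin-dosed with compound plus Ro20-1724 medium, held 30 min at room temperature, then given cAMP-d2 and anti-cAMP-cryptate; fluorescence was read after 1 h. Fifteen concentrations, triplicate.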

[9] = molecular target: Thyrotropin receptor (Homo sapiens) (UniProt P16473); assay: qHTS assay to identify small molecule antagonists of the thyroid stimulating hormone receptor (TSHR) signaling pathway (AID 1259385; calls by dose curve; further: nearly all actives have a fitted effect of over 20% in size)
How it was run: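 TSHR-HEK293 cells were plated and held 18 h at 37C/5% CO2, then given compound plus Ro20-1724 and stimulated with TSH at 1.5 ng/mL final. After 30 min at room temperature, cAMP was detected with cAMP-d2/anti-cAMP-cryptate (1 h) by fluorescence.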

[10] = qHTS assay to identify small molecule agonists of the estrogen receptor alpha (ER-alpha) signaling pathway in the presence of an antagonist - cell viability counter screen (AID 1259386);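 further: series mostly up to about 92 µM; cells exposed to compounds for 22 h at 37 °C before the viability read; nearly all actives have a fitted effect of over 30% in size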
How it was run: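 Using estrogen-depleted VM7Luc4E2 cells, the 15-concentration compound series was applied together with 10.0nM ICI-182,780 and incubated 22hr at 37C/5% CO2. Cell viability was then scored by CellTiter-Fluor.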

[11] = molecular target: Progesterone receptor (Homo sapiens) (UniProt P06401); assay: qHTS assay to identify small molecule agonists of the progesterone receptor (PR) signaling pathway (AID 1346784; calls by dose curve; further: nearly all actives have a fitted effect of over 30% in size)
How it was run: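 Agonist qHTS: compounds pinned onto 3,000 PR-UAS-bla HEK 293T cells per well in charcoal-stripped serum medium, 16hr at 37C, then beta-lactamase activity measured by LiveBLAzer FRET fluorescence after 2 hours at room temperature.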

[12] = molecular target: Progesterone receptor (Homo sapiens) (UniProt P06401); assay: qHTS assay to identify small molecule antagonists of the progesterone receptor (PR) signaling pathway (AID 1346795; active means well fitted inhibition curve with a large enough effect in the signal ratio in the repeat runs, not every such curve was filed as active; the % refers to the signal ratio)
How it was run: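 Antagonist mode with agonist R5020 at 1 nM final and 16 hr incubation at 37C. Reporter was beta-lactamase driven by UAS in HEK293T (PR-UAS-bla), 2% charcoal-stripped serum; signal from LiveBLAzer FRET substrate, 2 hr at room temperature.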

[13] = qHTS assay to identify small molecule antagonists of the progesterone receptor (PR) signaling pathway - cell viability counter screen (AID 1346798); further: series mostly up to about 92 µM; nearly all actives have a fitted effect of over 50% in size
How it was run: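 Cytotoxicity read as CellTiter-Glo luminescence (30 min, room temperature) in the same wells as the beta-lactamase readout. HEK293T PR-UAS-bla cells in charcoal-stripped 2% FBS received compound and R5020, then 16 h at 37C, 5% CO2.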

[14] = qHTS assay to identify small molecule agonists of the progesterone receptor (PR) signaling pathway - cell viability counter screen (AID 1346799; calls by dose curve; further: nearly all actives have a fitted effect of over 45% in size)
How it was run: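 Cytotoxicity measured by CellTiter-Glo luminescence (30 min, RT) in the same wells as the PR beta-lactamase agonist read. Those HEK293T cells had 16 h compound treatment at 37 C in 2% charcoal-stripped FBS medium.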

[15] = qHTS assay to identify small molecule antagonists of the TGF-beta/Smad signaling pathway - cell viability counter screen (AID 1346824); further: nearly all actives have a fitted effect of over 50% in size
How it was run: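 SBE-bla HEK 293T cells were plated overnight at 37 C, then given compounds in DMSO plus TGF-beta1 (added as 0.25 ng/mL solution) for 5 hr. After the bla read, CellTiter-Glo was added to the same wells and luminescence read after 30 min at room temperature.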

[16] = qHTS assay to identify small molecule agonists of the TGF-beta/Smad signaling pathway - cell viability counter screen (AID 1346829); further: top concentration of the series differs between compounds; nearly all actives have a fitted effect of over 45% in size
How it was run: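 Here the cytotoxicity of library compounds is measured in SBE-bla HEK 293T cells treated for 5 hr, using CellTiter-Glo added to wells already read for the beta-lactamase reporter.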

[17] = qHTS assay to identify small molecule agonists of the TGF-beta/Smad signaling pathway (AID 1346859; active means well fitted activation curve with a large enough effect in the signal ratio in the repeat runs, not every such curve was filed as active; the % refers to the signal ratio; further: series mostly up to about 77 µM)
How it was run: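 Fluorescence (ex 405 nm; em 460 and 530 nm) was read 2 h after LiveBLAzer FRET substrate at RT. The preceding compound treatment of overnight-plated SBE-bla HEK293T cells lasted 5 h at 37 C.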

[18] = molecular target: Thyrotropin-releasing hormone receptor (Homo sapiens) (UniProt P34981); assay: qHTS assay to identify small molecule agonists of the thyrotropin-releasing hormone receptor (TRHR) signaling pathway (AID 1346891; calls by dose curve; further: series mostly up to about 58 µM)
How it was run: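 Agonist-mode intracellular calcium readout: kinetic fluorescence over 3 min at 1 s intervals after compound addition to TRHR-HEK293 cells (18 h seeded, 2 h dye-loaded at 37 C). Fifteen concentrations, triplicates.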

[19] = molecular target: Thyrotropin-releasing hormone receptor (Homo sapiens) (UniProt P34981); assay: qHTS assay to identify small molecule antagonists of the thyrotropin-releasing hormone receptor (TRHR) signaling pathway (AID 1346877; active means well fitted inhibition curve with a large enough effect in the repeat runs, not every such curve was filed as active; further: series mostly up to about 51 µM)
How it was run: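 Calcium signal in dye-loaded TRHR/HEK293 cells; compounds added 5 min before TRH (1 nM final); fluorescence monitored 3 min at 1 s steps.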

[20] = molecular target: Androgen receptor (Homo sapiens) (UniProt P10275); assay: qHTS assay to identify small molecule agonists of the androgen receptor (AR) signaling pathway in the presence of an antagonist (AID 1259381; calls by dose curve; further: nearly all actives have a fitted effect of over 15% in size)
How it was run: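 Plated MDA-kb2 cells (3,000/well) were pre-incubated 5hr, given nilutamide (3.0uM final) or buffer, then dosed with compounds in DMSO at 15 concentrations. Luciferase activity was quantified by luminescence after 16hr at 37C.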

Sequence of Thyrotropin-releasing hormone receptor (Homo sapiens) (P34981 whole entry, looked up): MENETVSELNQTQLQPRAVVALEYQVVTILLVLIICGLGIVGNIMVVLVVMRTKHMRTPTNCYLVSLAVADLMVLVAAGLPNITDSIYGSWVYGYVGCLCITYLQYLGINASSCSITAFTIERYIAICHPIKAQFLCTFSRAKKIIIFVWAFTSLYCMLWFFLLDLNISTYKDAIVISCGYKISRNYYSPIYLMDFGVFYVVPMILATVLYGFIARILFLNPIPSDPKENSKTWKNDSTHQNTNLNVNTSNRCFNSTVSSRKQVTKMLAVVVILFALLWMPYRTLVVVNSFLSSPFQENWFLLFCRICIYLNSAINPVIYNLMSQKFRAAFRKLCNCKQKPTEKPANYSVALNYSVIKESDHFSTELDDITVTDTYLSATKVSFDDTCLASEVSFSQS
Sequence of Estrogen receptor (Homo sapiens) (P03372 whole entry, looked up): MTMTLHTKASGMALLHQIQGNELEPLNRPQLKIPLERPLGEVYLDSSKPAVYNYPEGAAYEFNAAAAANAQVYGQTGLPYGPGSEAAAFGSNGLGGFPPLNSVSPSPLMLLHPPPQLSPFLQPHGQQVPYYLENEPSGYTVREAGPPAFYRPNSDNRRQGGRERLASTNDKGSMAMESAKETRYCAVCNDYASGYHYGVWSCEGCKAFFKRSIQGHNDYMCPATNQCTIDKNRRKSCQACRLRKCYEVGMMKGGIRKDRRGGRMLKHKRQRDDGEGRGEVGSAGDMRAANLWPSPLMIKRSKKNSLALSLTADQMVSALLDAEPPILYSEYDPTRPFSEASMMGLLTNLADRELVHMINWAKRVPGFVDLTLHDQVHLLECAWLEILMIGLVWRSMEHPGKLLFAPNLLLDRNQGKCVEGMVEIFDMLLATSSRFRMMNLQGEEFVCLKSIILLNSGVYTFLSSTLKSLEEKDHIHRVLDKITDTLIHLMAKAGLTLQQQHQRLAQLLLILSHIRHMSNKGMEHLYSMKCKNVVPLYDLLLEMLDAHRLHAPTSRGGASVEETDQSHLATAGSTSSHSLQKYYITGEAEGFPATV
Sequence of Estrogen receptor beta (Homo sapiens) (Q92731 whole entry, looked up): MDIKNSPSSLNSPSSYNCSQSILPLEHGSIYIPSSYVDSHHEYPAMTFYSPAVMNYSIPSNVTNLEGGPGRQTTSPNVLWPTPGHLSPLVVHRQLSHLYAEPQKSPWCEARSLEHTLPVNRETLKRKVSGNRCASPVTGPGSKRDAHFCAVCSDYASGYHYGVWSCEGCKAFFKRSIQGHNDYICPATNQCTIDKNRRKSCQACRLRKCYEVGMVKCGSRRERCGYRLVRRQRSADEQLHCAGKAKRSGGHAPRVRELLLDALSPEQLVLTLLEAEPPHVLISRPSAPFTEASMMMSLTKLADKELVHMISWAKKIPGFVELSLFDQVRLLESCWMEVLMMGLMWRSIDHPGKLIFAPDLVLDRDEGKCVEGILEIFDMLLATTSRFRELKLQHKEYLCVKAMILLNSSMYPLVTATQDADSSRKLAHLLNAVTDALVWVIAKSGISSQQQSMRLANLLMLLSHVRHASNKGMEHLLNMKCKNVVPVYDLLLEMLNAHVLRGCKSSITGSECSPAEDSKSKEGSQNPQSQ
Sequence of Progesterone receptor (Homo sapiens) (P06401 whole entry, looked up): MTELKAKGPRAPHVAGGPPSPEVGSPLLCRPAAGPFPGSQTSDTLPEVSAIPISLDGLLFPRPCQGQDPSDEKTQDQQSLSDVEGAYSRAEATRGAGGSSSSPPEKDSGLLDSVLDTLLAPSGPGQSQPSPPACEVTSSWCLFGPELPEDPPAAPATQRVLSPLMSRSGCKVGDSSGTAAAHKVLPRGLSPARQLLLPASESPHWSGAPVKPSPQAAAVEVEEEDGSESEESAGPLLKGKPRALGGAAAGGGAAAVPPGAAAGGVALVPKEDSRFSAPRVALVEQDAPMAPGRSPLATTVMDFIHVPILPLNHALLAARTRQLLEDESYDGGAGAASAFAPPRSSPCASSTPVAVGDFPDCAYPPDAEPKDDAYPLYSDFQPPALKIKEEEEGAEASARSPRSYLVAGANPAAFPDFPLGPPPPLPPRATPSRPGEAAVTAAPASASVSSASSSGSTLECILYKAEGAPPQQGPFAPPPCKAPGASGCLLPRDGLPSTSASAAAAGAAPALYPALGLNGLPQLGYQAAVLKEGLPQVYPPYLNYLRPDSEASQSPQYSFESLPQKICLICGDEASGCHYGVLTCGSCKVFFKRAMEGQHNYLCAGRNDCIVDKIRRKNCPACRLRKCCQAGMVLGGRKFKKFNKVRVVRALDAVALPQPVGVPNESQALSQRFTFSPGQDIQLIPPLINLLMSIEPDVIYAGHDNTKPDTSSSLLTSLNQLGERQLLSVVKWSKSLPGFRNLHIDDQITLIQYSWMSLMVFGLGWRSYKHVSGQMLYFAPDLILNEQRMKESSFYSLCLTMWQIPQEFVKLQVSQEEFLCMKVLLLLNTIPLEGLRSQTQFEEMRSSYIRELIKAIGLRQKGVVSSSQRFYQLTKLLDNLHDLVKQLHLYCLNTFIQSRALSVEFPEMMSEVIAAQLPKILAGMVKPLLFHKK
Sequence of Thyrotropin receptor (Homo sapiens) (P16473 whole entry, looked up): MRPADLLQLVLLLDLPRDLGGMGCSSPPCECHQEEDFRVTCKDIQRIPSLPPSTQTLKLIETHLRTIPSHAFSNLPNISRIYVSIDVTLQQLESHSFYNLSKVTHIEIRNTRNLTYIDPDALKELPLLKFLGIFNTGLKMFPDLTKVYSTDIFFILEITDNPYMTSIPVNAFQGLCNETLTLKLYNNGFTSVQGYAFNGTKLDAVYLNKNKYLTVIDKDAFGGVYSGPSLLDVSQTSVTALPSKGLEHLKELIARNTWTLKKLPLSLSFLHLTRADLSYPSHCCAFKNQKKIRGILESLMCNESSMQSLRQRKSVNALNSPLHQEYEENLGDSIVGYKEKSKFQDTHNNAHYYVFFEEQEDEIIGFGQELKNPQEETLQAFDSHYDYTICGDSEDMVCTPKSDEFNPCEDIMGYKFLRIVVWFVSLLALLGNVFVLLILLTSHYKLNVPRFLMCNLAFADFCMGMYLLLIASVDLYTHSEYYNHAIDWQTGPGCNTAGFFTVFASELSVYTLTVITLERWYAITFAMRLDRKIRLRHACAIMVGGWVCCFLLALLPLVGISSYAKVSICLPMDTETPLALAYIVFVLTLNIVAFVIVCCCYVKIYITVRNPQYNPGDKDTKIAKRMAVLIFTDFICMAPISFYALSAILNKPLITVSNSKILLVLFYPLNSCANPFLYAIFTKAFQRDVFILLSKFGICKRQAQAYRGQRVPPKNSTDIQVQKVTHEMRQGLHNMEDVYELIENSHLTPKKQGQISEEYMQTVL
Sequence of Androgen receptor (Homo sapiens) (P10275 whole entry, looked up): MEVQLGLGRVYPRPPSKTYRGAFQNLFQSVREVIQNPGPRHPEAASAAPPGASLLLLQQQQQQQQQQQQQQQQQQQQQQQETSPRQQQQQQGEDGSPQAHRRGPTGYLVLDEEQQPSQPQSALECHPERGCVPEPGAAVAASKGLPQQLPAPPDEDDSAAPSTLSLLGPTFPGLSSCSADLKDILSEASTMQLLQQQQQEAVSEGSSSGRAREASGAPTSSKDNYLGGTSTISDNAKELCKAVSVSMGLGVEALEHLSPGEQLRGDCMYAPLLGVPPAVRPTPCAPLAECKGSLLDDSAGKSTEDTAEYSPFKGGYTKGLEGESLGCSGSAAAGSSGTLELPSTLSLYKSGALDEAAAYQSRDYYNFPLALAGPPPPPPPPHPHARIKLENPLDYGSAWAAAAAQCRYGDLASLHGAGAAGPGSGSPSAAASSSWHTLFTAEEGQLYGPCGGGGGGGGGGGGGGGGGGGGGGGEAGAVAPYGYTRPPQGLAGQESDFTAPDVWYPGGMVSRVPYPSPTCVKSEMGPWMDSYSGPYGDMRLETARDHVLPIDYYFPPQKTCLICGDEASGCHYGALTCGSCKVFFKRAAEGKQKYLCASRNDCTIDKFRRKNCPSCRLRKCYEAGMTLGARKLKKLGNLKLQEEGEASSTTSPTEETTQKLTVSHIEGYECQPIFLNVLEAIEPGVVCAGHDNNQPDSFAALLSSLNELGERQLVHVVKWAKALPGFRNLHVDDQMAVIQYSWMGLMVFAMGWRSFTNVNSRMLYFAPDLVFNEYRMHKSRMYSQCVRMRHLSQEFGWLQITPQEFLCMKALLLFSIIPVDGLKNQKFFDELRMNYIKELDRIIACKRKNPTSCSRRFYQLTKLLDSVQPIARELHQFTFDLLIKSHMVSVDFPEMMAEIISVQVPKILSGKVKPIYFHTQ

SMILES | Potency [1] | Potency [2] | Potency [3] | Potency [4] | Potency [5] | Potency [6] | Potency [7] | outcome [8] | Potency [9] | Potency [10] | Potency [11] | Potency [12] | Potency [13] | Potency [14] | Potency [15] | Potency [16] | outcome [17] | Potency [18] | Potency [19] | Potency [20]
c1ccoc1 | inactive | inactive | inactive | inactive | inactive | inactive | inactive | inactive | inactive | inactive | inactive | inactive | inactive | inactive | inactive | inactive | inactive | inactive | – | –
Nc1nc(=S)[nH][nH]1 | inactive | inactive | inactive | inactive | inactive | inactive | inactive | – | inactive | inactive | inactive | inactive | inactive | inactive | inactive | inactive | inactive | – | inactive | –
C[N+](C)(C)CCCl | inactive | inactive | inactive | inactive | inactive | inactive | inactive | inactive | inactive | inactive | inactive | inactive | inactive | inactive | inactive | inactive | inactive | – | inactive | inactive
Clc1cc(C(Cl)(Cl)Cl)cnc1Cl | inactive | inactive | inactive | 24.3 µM (active) | inactive | inactive | inactive | inactive | inactive | inactive | inactive | inactive | inactive | inactive | inactive | inactive | – | – | inactive | –
CC(=O)[C@H]1CC[C@H]2[C@@H]3CC[C@H]4C[C@](C)(O)CC[C@]4(C)[C@H]3CC[C@]12C | inactive | inactive | 2.11 µM (active) | inactive | inactive | inactive | inactive | – | inactive | inactive | inactive | inactive | inactive | inactive | inactive | inactive | inactive | inactive | inactive | –
CCO[C@H]1O[C@@H]2OC3(C)CC[C@H]4[C@H](C)CC[C@@H]([C@H]1C)[C@@]24OO3 | inactive | inactive | inactive | inactive | inactive | – | inactive | – | – | inactive | inactive | – | inactive | inactive | inactive | inactive | inactive | inactive | – | inactive
CCCN(CCCl)c1c([N+](=O)[O-])cc(C(F)(F)F)cc1[N+](=O)[O-] | inactive | inactive | inactive | inactive | inactive | inactive | inactive | inactive | inactive | inactive | inactive | – | – | inactive | inactive | inactive | inactive | inactive | inactive | –

From PubChem BioAssay (Tox21)
